Bioassay records as filed in PubChem.
This excerpt belongs to a sample that is enriched for hits.
Pf Dd2 inh = qHTS Primary assay for Inhibitors of Plasmodium falciparum Dd2 growth in vitro. AID 1347417, 2020. hit rate 4.3% among 120,000. P. falciparum Dd2 growth, SYBR Green, 72 h. Potency, µM (doses to about 28.9 µM), hits mostly inhibitors; active = well fitted inhibition curve with a large enough effect; also: nearly all actives have a fitted effect of over 65% in size
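Readout: SYBR Green fluorescence, 485 nm excitation, 535 nm emission, after ~16 h lysis at 37C. Before that, Dd2-infected red cells (2.5% hematocrit) grew 72 h with compound, 29 uM top final concentration.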
A number is an active result; – = inactive; [ ] = remark or other dose.

SMILES | Pf Dd2 inh
Cc1ccc(C(=O)NCCn2cccc2-c2nc(-c3ccccc3)no2)cc1 | –
O=C1NC(=NC2CCCCC2)C2(CCCN(CC3CCCCC3)C2)N1c1cc(F)cc(F)c1 (stereo not drawn) | 7.9µM
COCCOC1CCOC2(CCN(C(=O)c3nn(C)c4ccccc34)CC2)C1 (stereo not drawn) | 5.6µM
O=C(Cc1cccc(F)c1)N1CCN(C(=O)N2CC3CC(C2)[C@H]2CCCC(=O)N2C3)CC1 (stereo partly drawn) | –
Cc1nn(CC(=O)N2CCN(c3ccc(Cl)cc3)CC2)c(=O)c2nc(C(C)C)sc12 | –
O=C(Nc1ccccc1)c1cnc2c(c1)N(C(=O)Cc1ccc(O)cc1)CCC2 | –
Cc1ccc(S(=O)(=O)Nc2ccc3c(c2)CN(CCc2ccc(F)cc2)C(=O)C(C)O3)cc1F (stereo not drawn) | –
CCOc1ccc(C(=O)Nc2cccc(NC(=O)c3ccco3)c2)cc1Cl | –
Cc1cc(Cl)ccc1OCC(=O)N1[C@@H]2CC[C@H]1CC(NC(=O)c1ccc(F)cc1)C2 (stereo partly drawn) | –
CC1CCC2(CC1)NC(=O)N(CC(N)=O)C2=O (stereo not drawn) | –
CC1(c2cccnc2)N(Cc2ccccc2)C(=O)OC12CCN(C(=O)C1CCC1)CC2 (stereo not drawn) | –
COCCN1C(=O)c2ccccc2C(C(=O)Nc2ccccc2O)C12CCCC2 (stereo not drawn) | –
COCCN(CC1CCN(Cc2ccccc2F)CC1)C(=O)c1cc[nH]c1C | –
Cc1ccc(C(=O)N2CCC3(CC2)OCC(C(=O)N2CCOCC2)N3C(=O)c2ccc(F)cc2)cc1 (stereo not drawn) | –
COc1cccc(CC2(CO)CCCNC2)c1 (stereo not drawn) | –
COc1ccc(F)c(CN2CCCC(O)(CN3CCC(CO)CC3)C2=O)c1 (stereo not drawn) | –
Cc1c(C)n(Cc2ccc(F)cc2)c2ccc(C(=O)NCc3ccco3)cc12 | 3.5µM
Cc1ccc2c(c1)N1C(=O)OC[C@@H]1CCN(Cc1cccc(Cl)c1)C2 | –
COCCNC(=O)C[C@@H]1C[C@H]2O[C@H](CNC3CCCCC3)[C@@H](O)[C@H]2O1 | –
CCOc1cccc(CC(=O)N2CCc3c([nH]c4ccccc34)C2c2ccc(SC)cc2)c1OCC (stereo not drawn) | 7.9µM
O=C(NC1CCN(Cc2ccccc2)CC1)C1CCCN(c2cnn(Cc3ccccc3)c(=O)c2)C1 (stereo not drawn) | –
COC1CCOC2(CCN(C(=O)c3cccnc3)CC2)C1 (stereo not drawn) | –
CCn1cc(CN2CCC(Oc3ccc4ccccc4c3)(C(=O)O)CC2)cn1 | –
Cn1ncc(N2CCOC(CCNc3cnc4ccccc4n3)C2)cc1=O (stereo not drawn) | –
CCOC(=O)C1(Cc2ccc(OC)cc2)CCN(C(=O)C(C)Oc2ccccc2)CC1 (stereo not drawn) | –
SMILES | Pf Dd2 inh
O=C(O)CNC(=O)Cn1nc2c(cc1=O)CCCCC2 | –
COCCOC1CCOC2(CCN(C(=O)Cc3ccccc3)CC2)C1 (stereo not drawn) | –
CCCCc1ccc(C(=O)Nc2ccc3nc(N4CCN(CC)CC4)cc(C)c3c2)cc1 | 4.47µM
CC(=O)N1CCc2cc(S(=O)(=O)NC(Cc3ccccc3)C(=O)Nc3ccc(Cl)cc3)ccc21 (stereo not drawn) | –
O=C(CN1C=NS(=O)(=O)c2ccccc21)Nc1ccccc1F | –[0.594 µM]
O=c1[nH]ccn1C1CCN(Cc2ccccc2)CC1 | –
COCC1(CNC(=O)c2cccc(OC)c2)C[C@@H](O)[C@@H](O)C1 (stereo partly drawn) | –
CC(C)c1cccc(NC(=O)Cn2nc3n(c2=O)CCCCC3)c1 | –
COc1ccc(CCNc2ncnc3c2c(-c2ccccc2)cn3-c2ccc(Cl)cc2)cc1OC | –
CN(CC1(C)CCOCC1)C(=O)c1ccccn1 | –
CCCNC(=O)C(NC(=O)c1cccc(OC)c1)C1CCN(C(=O)c2cccc(F)c2)CC1 (stereo not drawn) | –
CCCN1CCN(c2cc3c(cc2F)c(=O)c(S(=O)(=O)c2ccc(CC)cc2)cn3CC)CC1 | 10µM
CC(C)C(=O)N1CCN(c2nc3c(s2)CC(C(=O)NCc2ccco2)CC3)CC1 (stereo not drawn) | 13µM
COc1cccc(N2C(=O)NC(=NC3CCCCC3)C23CCN(Cc2ccccc2)CC3)c1 | –
CC(C)c1nc(C(=O)N2CC[C@@](O)(C3CCOCC3)[C@H](C)C2)cs1 | –
Cc1ccc(C(=O)N2CCC3(CC2)CC(C(C)C)=NO3)cc1 | –
CCN(CC)C(=O)N1C[C@@H](Oc2cccnc2)C[C@@H]1C(=O)N1CCOCC1 | –
O=C(c1ccccc1)N1CCC2(CC1)CC(N(Cc1ccc(F)cc1)C1CC1)CCO2 (stereo not drawn) | 7.9µM
CN1C(=O)C(CC(=O)NCCCN2CCc3ccccc3C2)=C2CCCCC21 (stereo not drawn) | –
COc1ccc(-c2cc3ccc(O)c(CN4CCOCC4)c3oc2=O)cc1OC | 10µM
O=C(COc1ccc(Cl)cc1)Nc1sc2c(c1C(=O)Nc1cccc(Cl)c1)CCCC2 | –
COc1ccc(-c2ccnc3nc(-c4ccccc4OC)nn23)c(F)c1 | –
COc1ccc(CCc2nc3nccc(-c4ccc(OC)c(OC)c4)n3n2)cc1 | 12.6µM
COc1cccc(CN2C(=O)OC3(CCN(C(=O)Cc4cccc(F)c4)CC3)C2(C)c2cccnc2)c1 (stereo not drawn) | –
Cc1cc2c(cc1C)NC(CC(=O)Nc1ccccc1)C(=O)N2 (stereo not drawn) | –
SMILES | Pf Dd2 inh
CNC(=O)CCn1ncc2cc(OCc3ccccc3-c3ccc(OC)cc3C)ccc21 | 5.6µM
O=C(NCCc1ccccc1)c1ccc(CSc2nc3ccncc3n2Cc2ccc(F)cc2)cc1 | 7.1µM
COc1ccccc1CNC(=O)c1c(OCC2CC2)cc(=O)n2c1CCCCC2 | –
O=C1NCCOCCCN[C@H]2CCC[C@@H]12 | –
CC(C)n1ccnc1C1CCCN(S(=O)(=O)c2ccccc2Cl)C1 (stereo not drawn) | –
Cc1ccc(CNC(=O)Cn2c(=O)n(Cc3ccccc3)c(=O)c3sc4ccccc4c32)cc1 | –
COc1ccc(CCNC(=O)c2cc(=O)c3cc(C)cc(C)c3o2)cc1OC | –
COc1ccc(Cl)c2sc(NC(=O)c3ccc(S(=O)(=O)N4CCCC4)cc3)nc12 | –
CNC(=O)c1cnn2c1CN(C(=O)c1ccccc1F)CC2 | –
Cc1nc(C)c(C(=O)N2CCC(N3C(=O)C4(CCCCC4)C3c3ccccc3)CC2)s1 (stereo not drawn) | 12.6µM
Cc1ccc(-c2noc([C@@H]3Cc4nc[nH]c4CN3C(=O)c3ccc(F)cc3)n2)cc1 | –
COc1ccc(C(=O)N2CCC3(CC2)CC(O)CCO3)cc1 (stereo not drawn) | –
O=C(Cn1ccn2nc(-c3ccccc3)c(CO)c2c1=O)N1CCN(c2ccccc2F)CC1 | –
COCc1nc(C2CC(N)C2)cc(N2CCC3(CC2)CNC(=O)O3)n1 (stereo not drawn) | –
Cc1cc2c(c3oc(=O)c4ccccc4c13)CN(Cc1ccc(F)cc1)CO2 | 0.79µM
COc1ccc(OC)c(CCNc2ncnc3onc(-c4ccc(Cl)cc4)c23)c1 | 11.2µM
O=C(CCc1nnn2c1CNCC2)N1CCOCC1 | –
CN(C)c1nc2c(c(=O)[nH]1)CCN(Cc1ccc(Br)cc1)CC2 | 2µM
CCOC(=O)CNC(=O)Nc1cc(C(=O)NCc2cccc(F)c2)ccc1N1CCCC1 | –
COc1cccc(-c2cnc([C@@H]3COCCN3Cc3ccccc3)[nH]2)c1 | 11.2µM
CCOc1ccc(C(=O)Nc2onc3c2CCCC3)cc1 | –
CN(C)CCNC(=O)C(C)(C)Oc1nn(CCOc2ccccc2)c2ccccc12 | –
Cc1ccc2oc(=O)n(CCNC(=O)Nc3ccccc3Cl)c2c1 | –
O=C(c1ccccc1F)N1CCC(c2nc(C3CCOCC3)no2)C1 (stereo not drawn) | –
CN(C)c1nc2c(c(=O)[nH]1)CCN(Cc1cccc(F)c1F)CC2 | –[5.79 µM]
CC1(C(=O)O)CCN(C(=O)C2CCCCC2)CC1 | –
O=C(NCc1cc(F)ccc1F)C1Cn2cccc2C(=O)N1Cc1ccccc1 (stereo not drawn) | –
